From the supplement of paper PMC8975748
Counter-ions that a name gives are not always drawn. ± gives the standard deviation of the averaged measurements.

Assays:
[1] = tested on: Saccharomyces cerevisiae BY4741 SeMeCo community; experiment: z-score of subpopulation abundance vs DMSO median, subpopulation auxotrophic for L; higher = larger share of this subpopulation than in DMSO controls; details: 10 µM; 24 h; SM minimal medium; subpopulation (auxotrophy): L
Outline: (§1)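 Cells of a Saccharomyces cerevisiae BY4741 community, carrying four plasmids that each restored one auxotrophy and encoded a distinct fluorescent protein, were pre-grown overnight to OD600 1.0 and diluted to 0.3. A 70 µl volume was added to 384-well plates acoustically predosed with library drugs (10 µM final) and grown 24 h in minimal SM medium. After paraformaldehyde fixation, automated confocal microscopy was used, with single-auxotroph fluorescent strains for thresholds and autofluorescence correction. The abundance of each subpopulation was scored as a z-score against the vehicle-well median.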

[2] = tested on: Saccharomyces cerevisiae BY4741 SeMeCo community; experiment: z-score of subpopulation abundance vs DMSO median, subpopulation auxotrophic for H; higher = larger share of this subpopulation than in DMSO controls; details: 10 µM; 24 h; SM minimal medium; subpopulation (auxotrophy): H
Outline: as §1

[3] = tested on: Saccharomyces cerevisiae BY4741 SeMeCo community; experiment: z-score of subpopulation abundance vs DMSO median, subpopulation auxotrophic for LU; higher = larger share of this subpopulation than in DMSO controls; details: 10 µM; 24 h; SM minimal medium; subpopulation (auxotrophy): LU
Outline: as §1

[4] = tested on: Saccharomyces cerevisiae BY4741 SeMeCo community; experiment: z-score of subpopulation abundance vs DMSO median, subpopulation auxotrophic for LM; higher = larger share of this subpopulation than in DMSO controls; details: 10 µM; 24 h; SM minimal medium; subpopulation (auxotrophy): LM
Outline: as §1

[5] = tested on: Saccharomyces cerevisiae BY4741 SeMeCo community; experiment: z-score of subpopulation abundance vs DMSO median, subpopulation auxotrophic for HU; higher = larger share of this subpopulation than in DMSO controls; details: 10 µM; 24 h; SM minimal medium; subpopulation (auxotrophy): HU
Outline: as §1

[6] = tested on: Saccharomyces cerevisiae BY4741 SeMeCo community; experiment: z-score of subpopulation abundance vs DMSO median, subpopulation auxotrophic for UM; higher = larger share of this subpopulation than in DMSO controls; details: 10 µM; 24 h; SM minimal medium; subpopulation (auxotrophy): UM
Outline: as §1

[7] = tested on: Saccharomyces cerevisiae BY4741 SeMeCo community; experiment: z-score of subpopulation abundance vs DMSO median, subpopulation auxotrophic for HL; higher = larger share of this subpopulation than in DMSO controls; details: 10 µM; 24 h; SM minimal medium; subpopulation (auxotrophy): HL
Outline: as §1

[8] = tested on: Saccharomyces cerevisiae BY4741 SeMeCo community; experiment: z-score of subpopulation abundance vs DMSO median, subpopulation auxotrophic for HLU; higher = larger share of this subpopulation than in DMSO controls; details: 10 µM; 24 h; SM minimal medium; subpopulation (auxotrophy): HLU
Outline: as §1

[9] = tested on: Saccharomyces cerevisiae BY4741 SeMeCo community; experiment: z-score of subpopulation abundance vs DMSO median, subpopulation auxotrophic for HLM; higher = larger share of this subpopulation than in DMSO controls; details: 10 µM; 24 h; SM minimal medium; subpopulation (auxotrophy): HLM
Outline: as §1

[10] = tested on: Saccharomyces cerevisiae BY4741 SeMeCo community; experiment: z-score of subpopulation abundance vs DMSO median, subpopulation auxotrophic for HUM; higher = larger share of this subpopulation than in DMSO controls; details: 10 µM; 24 h; SM minimal medium; subpopulation (auxotrophy): HUM
Outline: as §1

[11] = tested on: Saccharomyces cerevisiae BY4741 SeMeCo community; experiment: z-score of subpopulation abundance vs DMSO median, subpopulation auxotrophic for LUM; higher = larger share of this subpopulation than in DMSO controls; details: 10 µM; 24 h; SM minimal medium; subpopulation (auxotrophy): LUM
Outline: as §1

[12] = tested on: Saccharomyces cerevisiae BY4741 SeMeCo community; experiment: z-score of subpopulation abundance vs DMSO median, subpopulation auxotrophic for HLUM; higher = larger share of this subpopulation than in DMSO controls; details: 10 µM; 24 h; SM minimal medium; subpopulation (auxotrophy): HLUM
Outline: as §1

[13] = tested on: Saccharomyces cerevisiae BY4741 SeMeCo community; experiment: z-score of prototroph abundance vs DMSO median; higher = larger share of this subpopulation than in DMSO controls; details: 10 µM; 24 h; SM minimal medium; subpopulation (auxotrophy): Prototroph
Outline: as §1

[14] = tested on: Saccharomyces cerevisiae BY4741 SeMeCo community; experiment: z-score of subpopulation abundance vs DMSO median, subpopulation auxotrophic for U; higher = larger share of this subpopulation than in DMSO controls; details: 10 µM; 24 h; SM minimal medium; subpopulation (auxotrophy): U
Outline: as §1

[15] = tested on: Saccharomyces cerevisiae BY4741 SeMeCo community; experiment: z-score of subpopulation abundance vs DMSO median, subpopulation auxotrophic for HM; higher = larger share of this subpopulation than in DMSO controls; details: 10 µM; 24 h; SM minimal medium; subpopulation (auxotrophy): HM
Outline: as §1

[16] = tested on: Saccharomyces cerevisiae BY4741 SeMeCo community; experiment: mean cell size (pixel area) (pixels); higher = larger cells; details: 10 µM; 24 h; SM minimal medium
Outline: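 A Saccharomyces cerevisiae BY4741 community carrying four plasmids, each with a fluorescent marker and each complementing one auxotrophy, was exposed for 24 h to drug at a final 10 µM in SM medium in acoustically predosed 384-well plates. The overnight preculture (OD600 = 1.0) was diluted to OD600 = 0.3 before 70 µl was added per well. Cells were then fixed with paraformaldehyde, imaged by automated confocal microscopy and analysed in Harmony to derive mean cell pixel area per well, averaged over 3 replicates. Same SeMeCo high-content imaging drug screen: Selleck FDA-approved drugs at 10 µM, 24 h in SM medium, 384-well plates, 3 replicates.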

Row | Structure (SMILES) | z-score of subpopulation abundance [1] | z-score of subpopulation abundance [2] | z-score of subpopulation abundance [3] | z-score of subpopulation abundance [4] | z-score of subpopulation abundance [5] | z-score of subpopulation abundance [6] | z-score of subpopulation abundance [7] | z-score of subpopulation abundance [8] | z-score of subpopulation abundance [9] | z-score of subpopulation abundance [10] | z-score of subpopulation abundance [11] | z-score of subpopulation abundance [12] | z-score of prototroph abundance [13] | z-score of subpopulation abundance [14] | z-score of subpopulation abundance [15] | mean cell size [16]
1 | CC(=O)[C@H]1CC[C@H]2[C@@H]3CC=C4C[C@@H](O)CC[C@]4(C)[C@H]3CC[C@]12C [Pregnenolone] | 1.12 | -0.46 | -0.42 | 0.32 | -0.76 | -0.48 | 0.47 | -0.1 | 0.71 | -0.94 | -0.02 | 0.21 | – | – | – | –
2 | C=C1CCC2C(C)(CO)C(O)CCC2(C)C1CC=C1C=COC1=O (configuration not stated) [Dehydroandrographolide] | 1.46 | 0.8 | 1.6 | 1.74 | 0.11 | 0.16 | 1.67 | 0.64 | 0.5 | 0.26 | 1.23 | 0.91 | -0.69 | -0.43 | 0.87 | –
3 | CC[C@H]1OC(=O)C[C@@H](O)[C@H](C)[C@@H](O[C@@H]2O[C@H](C)[C@@H](O[C@H]3C[C@@](C)(O)[C@@H](O)[C@H](C)O3)[C@H](N(C)C)[C@H]2O)[C@@H](CC=O)C[C@@H](C)C(=O)/C=C/C(C)=C/[C@@H]1CO[C@@H]1O[C@H](C)[C@@H](O)[C@@H](OC)[C@H]1OC [Tylosin] | 1.29 | 2.22 | 0.45 | 1.45 | 0.26 | 0.88 | 2.73 | 0.34 | 0.99 | 1.06 | – | 0.01 | – | 0.25 | 0.74 | 12.16 ± 0.07
4 | C[C@@H]1O[C@@H]1P(=O)(O)O [Fosfomycin Disodium] | 0.72 | – | 0.6 | -0.25 | 0.04 | -0.18 | 0.86 | 0.52 | -0.12 | -0.19 | 0.06 | -0.05 | 0.42 | – | -0.52 | 12 ± 0.14
5 | CCCCN1CCCC[C@H]1C(=O)Nc1c(C)cccc1C [Levobupivacaine HCl] | 0.42 | -0.68 | -0.09 | -0.55 | 0.14 | -0.49 | -0.46 | -0.48 | -0.93 | -0.73 | -0.33 | – | 0.73 | -0.04 | -1.34 | 12.4 ± 0.15
6 | C[C@@H](c1nc(-c2ccc(C#N)cc2)cs1)[C@](O)(Cn1cncn1)c1cc(F)ccc1F [Isavuconazole] | -0.71 | – | 0.81 | – | 8.91 | 13.4 | 9.84 | 6.83 | 15.5 | 10.4 | 7.48 | 13.5 | -10.4 | -1.5 | – | 11.95 ± 0.079
7 | COc1cc(/C=C/C(=O)N2CCN(CC(=O)N3CCCC3)CC2)cc(OC)c1OC [Cinepazide maleate] | -1.17 | -0.51 | 0.47 | -1.06 | 0.48 | 0.61 | – | 0.11 | -0.01 | -0.05 | – | -0.53 | – | 1.16 | -0.1 | 12.6 ± 0.14
8 | O=C1[C@@H]2[C@H]3CC[C@H](C3)[C@@H]2C(=O)N1C[C@@H]1CCCC[C@H]1CN1CCN(c2nsc3ccccc23)CC1 [lurasidone] | 0.42 | 0.55 | -0.67 | 0.39 | -0.35 | -1.38 | 0.22 | -0.09 | -0.11 | -0.45 | -0.46 | -0.82 | 0.9 | – | -0.31 | 12.19 ± 0.019
9 | Cc1nc2n(c(=O)c1CCN1CCC(c3noc4cc(F)ccc34)CC1)CCCC2O (configuration not stated) [Paliperidone] | -0.99 | – | -0.02 | -0.14 | 0.19 | – | -1.06 | -0.96 | -1.03 | 0.09 | -1.04 | – | 0.1 | 0.75 | – | 12 ± 0.24
10 | CC(C)c1nc(N(C)S(C)(=O)=O)nc(-c2ccc(F)cc2)c1/C=C/[C@@H](O)C[C@@H](O)CC(=O)O [Rosuvastatin Calcium] | 0.29 | – | 1.26 | – | 2.1 | 2.31 | 0.38 | 1.41 | 3.96 | 2.14 | 1.01 | 0.9 | – | 0.59 | 3.45 | 11.6 ± 0.2
11 | NC[C@H]1O[C@H](O[C@H]2[C@H](O[C@@H]3O[C@H](CO)[C@@H](O)[C@H]3O)[C@@H](O)[C@H](N)C[C@@H]2N)[C@H](N)[C@@H](O)[C@@H]1O [Ribostamycin Sulfate] | -0.39 | -0.21 | 0.09 | -0.67 | -0.5 | 0.36 | -0.49 | -0.07 | -0.38 | 0.24 | -0.84 | 0.36 | 0.31 | – | 0.04 | 12.13 ± 0.035
12 | COc1ccnc(C[S+]([O-])c2nc3cc(OC(F)F)ccc3[nH]2)c1OC (configuration not stated) [Pantoprazole] | 0.22 | 1.49 | 0.17 | 0.04 | 0.3 | -0.26 | – | 1.13 | 0.09 | -0.2 | – | 0.7 | – | – | – | 12.4 ± 0.15
13 | c1ccc(C2CN3CCSC3=N2)cc1 (configuration not stated) [Tetramisole HCl] | 0.54 | -0.14 | -0.21 | – | 0.01 | – | 0.08 | 0.35 | -0.45 | -0.09 | 0.46 | 0.92 | – | -0.11 | -0.54 | –
14 | N#Cc1ccc2[nH]cc(CCCCN3CCN(c4ccc5oc(C(N)=O)cc5c4)CC3)c2c1 [Vilazodone HCl] | 0.01 | 1.09 | -0.14 | 0.25 | 0.14 | -0.14 | 0.87 | -0.1 | -0.45 | 0.23 | 0.66 | -0.28 | – | -0.4 | 0.6 | 12.34 ± 0.018
15 | CCC(C)n1ncn(-c2ccc(N3CCN(c4ccc(OCC5COC(Cn6cncn6)(c6ccc(Cl)cc6Cl)O5)cc4)CC3)cc2)c1=O (configuration not stated) [Itraconazole] | 0.48 | 18.3 | -0.44 | – | 7.89 | 11.4 | – | 7.28 | 12.5 | 9.21 | 6.18 | 7.85 | – | -0.83 | 7.45 | 11.93 ± 0.1
